From the supplement of paper PMC7156485

Key:
Conditions in all cases: concentration: 10 µM; 24 h
[1] = tested on: HCC1569; test: cell number relative to DMSO (% of DMSO); higher = more cells (less growth inhibition / toxicity)
Procedure, shortened: (§1)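 Cells were seeded at 800 per well in 384-well plates with RPMI containing 10% FBS; both HCC1569 and TDF lines were used. Compounds were added at 10 µM for 24 h at 37 °C, in triplicate, before fixation in 3.7% formaldehyde and staining with a rabbit anti-H1.0 antibody, an AlexaFluor 647 secondary and DAPI. H1.0 nuclear intensity or cell number is reported as percent of the plate control using the median of replicates, and HCC1569 values were smoothed for positional effects.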

[2] = tested on: TDF; test: as above
Procedure, shortened: as §1

[3] = tested on: TDF; test: H1.0 immunofluorescence intensity relative to DMSO (% of DMSO); higher = stronger H1.0 induction, active = 120 or more
Procedure, shortened: as §1

[4] = tested on: HCC1569; test: H1.0 immunofluorescence intensity relative to DMSO (% of DMSO); higher = stronger H1.0 induction, active = 140 or more
Procedure, shortened: as §1
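Throughout, for H1.0 immunofluorescence intensity relative to DMSO: TDF is a line of transformed human dermal fibroblasts of mesenchymal origin.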
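Throughout, for cell number relative to DMSO: TDF denotes transformed human dermal fibroblasts of mesenchymal origin.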

| Compound | cell number [1] | cell number [2] | H1.0 immunofluorescence intensity [3] | H1.0 immunofluorescence intensity [4] |
| --- | --- | --- | --- | --- |
| CCCCCC(C=CC=CCCCCCCCC(=O)O)OO (stereo unspecified) | 99.9 | 108 | 99.2 (inactive) | 94.4 (inactive) |
| CN1CCc2cccc(Cl)c2CC1.Cl | 103 | 98.7 | 96.2 (inactive) | 86.7 (inactive) |
| COCC1OC(=O)c2coc3c2C1(C)C1=C(C3=O)C2CCC(=O)C2(C)CC1OC(C)=O (stereo unspecified) [Wortmannin from Penicillium funiculosum] | 41.7 | 100 | 89.5 (inactive) | 153 (active) |
| CC=C(C)C(=O)OC1CCC2(C)C3CCC4C5(O)CC(O)C6(O)C(CN7CC(C)CCC7C6(C)O)C5(O)CC42OC13O (stereo unspecified) [Cevadine] | 99.9 | 99.4 | 96.4 (inactive) | 93 (inactive) |
| CCCC(=O)OC1C(C)C2(O)C(C=C(CO)CC3(O)C(=O)C(C)=CC32)C2C(C)(C)C12OC(=O)CCC (stereo unspecified) [Phorbol 12,13-dibutyrate] | 89.5 | 74.2 | 123 (active) | 157 (active) |
| CC(NC(C)(C)C)C(=O)c1cccc(Cl)c1.Cl (stereo unspecified) [Bupropion hydrochloride] | 106 | 109 | 102 (inactive) | 99.7 (inactive) |
| COC(=O)N1CCN(C(=O)Cc2ccc(Cl)c(Cl)c2)C(CN2CCCC2)C1.O=C(O)C=CC(=O)O (stereo unspecified) | 100 | 102 | 97.7 (inactive) | 95.7 (inactive) |
| CC(Cc1ccc(OCC(=O)[O-])cc1)NCC(O)c1cccc(Cl)c1.[Na+] (stereo unspecified) | 104 | 110 | 89.5 (inactive) | 88.6 (inactive) |
| CCCN1CCCC(c2cccc(C#N)c2)C1.Cl (stereo not drawn) [S(-)-DS 121 hydrochloride] | 100 | 96.1 | 92.4 (inactive) | 84.5 (inactive) |
